Source: PubChem (National Center for Advancing Translational Sciences (NCATS))
Only some compounds are listed: those with a hit (about 9.3% of all), similar ones and a draw of the others.
FLuc counter: firefly luciferase modulation, counter-screen for miR-21 project | P08659 | purified FLuc, Km substrates, luminescence inhibition | Potency, µM (series often up to 57.5 µM), usual class: inhibitors | 6.9% of 360,000 active | AID 588342; also: nearly all actives have a fitted effect of over 55% in size
Target sequence (P08659 whole entry, looked up): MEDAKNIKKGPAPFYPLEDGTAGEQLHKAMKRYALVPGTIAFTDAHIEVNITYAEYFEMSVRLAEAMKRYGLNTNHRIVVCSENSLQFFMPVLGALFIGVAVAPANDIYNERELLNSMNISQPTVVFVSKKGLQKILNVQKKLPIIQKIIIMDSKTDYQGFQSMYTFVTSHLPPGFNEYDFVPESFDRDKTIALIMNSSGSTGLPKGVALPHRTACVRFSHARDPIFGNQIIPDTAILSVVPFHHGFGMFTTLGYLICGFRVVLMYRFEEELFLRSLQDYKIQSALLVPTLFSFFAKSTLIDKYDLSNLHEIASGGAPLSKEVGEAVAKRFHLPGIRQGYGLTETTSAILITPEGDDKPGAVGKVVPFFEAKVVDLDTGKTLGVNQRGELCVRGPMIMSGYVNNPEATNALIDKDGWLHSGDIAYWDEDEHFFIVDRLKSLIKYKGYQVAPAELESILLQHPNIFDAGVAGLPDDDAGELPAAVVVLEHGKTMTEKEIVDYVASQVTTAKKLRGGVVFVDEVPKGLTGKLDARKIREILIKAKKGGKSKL
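Purified P. pyralis luciferase (10nM final) with 10uM D-luciferin and 10uM ATP (Km levels) in 50mM Tris acetate pH 7.5, 10mM Mg acetate, 0.01% Tween-20, 0.05% BSA; qHTS 6-point titration, ~60 µM downward; luminescence read.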
ELG1 repair inh: inhibitors of ELG1-dependent DNA repair in HEK293T cells | Potency, µM (series often up to 46.1 µM), actives largely listed as inhibitors | 2.3% of 330,000 active | HEK293T ELG1-luciferase reporter, luminescence, 16 h; DNA damage induced by 5-fluorouridine; also: nearly all actives have a fitted effect of over 55% in size
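Cells (2,000 per well) received 5-fluorouridine plus test compound or DMSO and were incubated 16 hr at 37 °C, 5% CO2. Luciferase activity was read by luminescence 30 min after ONE-Glo addition; signal suppression marked inhibition of damage-induced ELG1 function.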
Rab9 prom act: Rab9 promoter activation | Huh7 Rab9 promoter-luciferase reporter, luminescence, 24 h | Potency, µM (top dose mostly 9.22 µM), hits mostly activators | 2.8% of 320,000 active | AID 485297; also: nearly all actives have a fitted effect of over 60% in size
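Stable Rab9-luc Huh7, 1500 cells/well, 2 h settle; cmpd in DMSO, 24 h, 37 °C/5% CO2; luciferase reagent 10 min RT; luminescence.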
SMN2 splice enh: enhancers of SMN2 splice variant expression; Potency, µM (series often up to 46.1 µM), usual class: activators; HEK293 SMN2-luciferase splicing reporter, luminescence, 30-36 h; 2.8% of 210,000 active; also: nearly all actives have a fitted effect of over 55% in size
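qHTS luciferase splicing reporter: luminescence rises when SMN2 exon 7 is included in transfected HEK293 cells. Compound exposure lasted 30-36 h at 37C, with 4.5 mM final sodium butyrate as control, followed by a ONE-Glo read.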
ELG1 genotox: induces genotoxicity in HEK293T cells with luciferase-tagged ELG1 | HEK293T ELG1-luciferase reporter, luminescence, 16 h | Potency, µM (doses to about 46 µM), usual class: activators | 1.3% of 330,000 active | AID 504466; also: nearly all actives have a fitted effect of over 60% in size
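Quantitative HTS format in 1536-well plates. HEK293T ELG1-luciferase reporter cells receive test compound and are incubated 16 hr at 37 °C, 5% CO2; ONE-Glo added, 30 min room temperature, then luminescence read.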
NPC1 promoter act: activates the NPC1 promoter. Huh7 NPC1 promoter luciferase reporter, 24 h. Potency, µM (series often up to 9.22 µM), hits mostly activators. 2.4% of 320,000 active; also: nearly all actives have a fitted effect of over 60% in size
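Luminescence read-out of NPC1 promoter-driven luciferase in stably transfected Huh7 cells; compounds delivered in DMSO and left 24 h at 37C, 5% CO2, qHTS titration format.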
Numbers stand for hits. Calls follow the shape of the dose curve; as a rule, active = well fitted curve in the direction sought with a large enough effect; inconclusive = small, poorly fitted or top-dose-only effect, or another doubt; inactive = no such curve, though single readings can be large; an effect the other way counts as inactive or inconclusive.

What do the screens show for `Cc1ccccc1NC(=O)Nc1ccccn1`?
FLuc counter: inactive; ELG1 repair inh: inconclusive; Rab9 prom act: inconclusive; ELG1 genotox: inactive; NPC1 promoter act: inconclusive

Results for CCOC(=O)[C@H]1[C@H]2COc3ccccc3[C@@H]2N2C(=O)[C@@H](C)NC(=O)[C@@]12C ?
ELG1 repair inh: inactive; ELG1 genotox: inactive

Results for Cc1ccc(Nc2nc(N)nc(COC(=O)C3=COCCO3)n2)cc1 ?
FLuc counter: 13.5µM; ELG1 repair inh: inactive; Rab9 prom act: 2.82µM; ELG1 genotox: inconclusive; NPC1 promoter act: 2µM

How did COc1ccc(NC(=O)CSC2=Nc3ccccc3C3=NC(CC(=O)NCc4ccco4)C(=O)N23)cc1 (stereo unspecified) do in these assays?
FLuc counter: inactive

Results for Cc1ccc(NC(=O)c2nnn(-c3cccc(C(F)(F)F)c3)c2N)cc1 ?
FLuc counter: inactive; ELG1 repair inh: inactive; Rab9 prom act: inactive; SMN2 splice enh: inactive; ELG1 genotox: inactive; NPC1 promoter act: inactive

Results for O=C1CCC(=O)N1c1ccc(-c2nc3ccccc3s2)cc1 ?
FLuc counter: 0.54µM; ELG1 repair inh: inconclusive; Rab9 prom act: 0.35µM; SMN2 splice enh: 10µM; ELG1 genotox: inconclusive; NPC1 promoter act: 0.45µM

How did O=C(N/N=C/c1c[nH]c2ccccc12)c1ccc(Br)cc1 do in these assays?
FLuc counter: 6.7µM; ELG1 repair inh: inconclusive; Rab9 prom act: inconclusive; ELG1 genotox: inconclusive; NPC1 promoter act: inactive

What do the screens show for `Cc1c(C)c2ccc(O[C@@H]3O[C@H](CO)[C@H](O)[C@H](O)[C@H]3O)cc2oc1=O`?
FLuc counter: inactive; ELG1 repair inh: inactive; Rab9 prom act: inactive; ELG1 genotox: inactive; NPC1 promoter act: inactive

How did COC(=O)c1sc(-c2ccc(C(C)(C)C)cc2)cc1NC(=O)CCC(=O)O do in these assays?
FLuc counter: 1.5µM; ELG1 repair inh: inconclusive; Rab9 prom act: inactive; ELG1 genotox: inconclusive; NPC1 promoter act: inactive

How did Cc1nn(CC(=O)Nc2ccc3c(c2)nc(CCN2CCCCC2)n3C)c(=O)c2ccccc12 do in these assays?
FLuc counter: inactive; ELG1 repair inh: inactive; Rab9 prom act: inactive; SMN2 splice enh: inactive; ELG1 genotox: inactive; NPC1 promoter act: inactive

Results for COc1ccc(CNS(=O)(=O)c2ccc3c(c2)NC(=O)C(C)S3)cc1 (stereo unspecified) ?
FLuc counter: inactive; ELG1 repair inh: inconclusive; Rab9 prom act: inactive; ELG1 genotox: inactive; NPC1 promoter act: inactive

Results for O=C(COC(=O)c1cc(S(=O)(=O)Nc2ccccc2Cl)ccc1O)Nc1nc2ccccc2s1 ?
FLuc counter: 21µM; ELG1 repair inh: inconclusive; Rab9 prom act: inconclusive; SMN2 splice enh: inactive; ELG1 genotox: inactive; NPC1 promoter act: inactive

How did Cc1ccc(-c2nc(NCc3ccco3)n(C(=O)c3ccco3)n2)cc1 do in these assays?
FLuc counter: inactive; ELG1 repair inh: inconclusive; Rab9 prom act: 3.55µM; ELG1 genotox: inconclusive; NPC1 promoter act: inconclusive

How did Cc1cc(C)cc(C(=O)NC(=S)Nc2ccc3c(c2)OCCO3)c1 do in these assays?
FLuc counter: 6.7µM; ELG1 repair inh: inconclusive; Rab9 prom act: inconclusive; ELG1 genotox: inconclusive; NPC1 promoter act: inconclusive

How did COc1ccc(NC2CCCCC2NS(=O)(=O)c2ccc(C)cc2)cc1 (stereo unspecified) do in these assays?
FLuc counter: inactive; ELG1 repair inh: inactive; Rab9 prom act: inactive; ELG1 genotox: inactive; NPC1 promoter act: inactive

How did CCOc1ccc(CCNC(=O)C2Cc3ccccc3N2C(=O)CC)cc1OCC (stereo unspecified) do in these assays?
FLuc counter: inactive

Results for CCCNC(=O)c1ccc(N2CCC3(CC2)CC(c2ccccc2)=NO3)c(NC(=O)c2ccco2)c1 ?
FLuc counter: inactive; ELG1 repair inh: 5.8µM; Rab9 prom act: inactive; ELG1 genotox: inactive; NPC1 promoter act: inactive
